Measured values reported in PubChem BioAssay (NCATS).
“And” between values parts separate entries of the source, which are not always exact repeats. Equal values may be shown once. Inconclusive results are not listed. The source made the active and inactive calls. Unless noted, calls come from the whole dose curve; as a rule, active = well fitted curve in the direction sought with a large enough effect; inconclusive = small, poorly fitted or top-dose-only effect, or another doubt; inactive = no such curve, though single readings can be large; an effect the other way counts as inactive or inconclusive.

Tests used:
[1] = Cell Viability - BJ (AID 421; calls by dose curve;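 note: potency is the fitted concentration of half-maximal effect; cells exposed to compound for 40 hours at 37 °C before readout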); details: BJ fibroblast viability, qHTS
Summary of the method: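 Quantitative HTS: ATP depletion in BJ cells after 40 hr compound exposure in complete culture medium, detected with CellTiter-Glo; AC50 from standard Hill fits.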

[2] = Cell Viability - MRC5 (AID 434; calls by dose curve;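 note: potency is the fitted concentration of half-maximal effect; cells exposed to compound for 40 hours at 37 °C; potency reflects cytotoxicity seen as loss of intracellular ATP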); details: MRC5 lung fibroblast viability, qHTS
Summary of the method: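 Decrease in intracellular ATP, quantified by luciferase light output, reflects compound toxicity toward MRC5 cells exposed for 40 hr in complete culture medium. Concentration-response curves, scaled between DMSO and 100 uM tamoxifen, gave AC50 values.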

[3] = Cell Viability - N2a (AID 540); details: N2a mouse neuroblastoma cell viability; activity change, negative = cytotoxicity: at 92.2 µM (top of the series);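 note: cells exposed to compound for 40 h at 37 °C; nearly all actives have a fitted effect of over 45% in size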; note: potency is the fitted concentration of half-maximal effect;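 for activity change, negative = cytotoxicity: plate controls were DMSO alone for no effect and tamoxifen control for full effect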
Summary of the method: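 Cytotoxicity was scored as loss of cellular ATP in N2a cells, a mouse neuroblastoma line. Compounds are applied in a qHTS concentration series for 40 hr at 37 °C.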

[4] = Cellular Toxicity (caspase-3) HepG2 (AID 654); details: HepG2 caspase-3 activation, luminescence, 0% = DMSO only, 100% = tamoxifen; series mostly up to 92.2 µM;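 note: cells exposed to compound for 16 hours before reading; 0% = DMSO alone and 100% = caspase signal from 100 µM tamoxifen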
Summary of the method: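 Caspase 3/7 activation in HepG2 is measured as rising luminescence after a 16 hr treatment at 37 °C. Values are scaled between DMSO basal and 100 uM tamoxifen, and AC50 is fitted with the Hill equation.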

[5] = Cellular Toxicity (caspase-3) BJ (AID 658); details: BJ fibroblasts, luminescence, normalized: DMSO 0%, staurosporine 100%; series mostly up to 91.7 µM;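 note: 0% = DMSO basal and 100% = 10 µM staurosporine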
Summary of the method: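 Plated BJ cells (1000/well) rested 5 hr, received compound for 16 hr at 37 °C, then Caspase-Glo 3/7 reagent for 1 hr at room temperature before luminescence reading.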

[6] = Cellular Toxicity (caspase-3) Mesangial (AID 660); details: mesangial cells; Potency: caspase-3 activation; series mostly up to 91.7 µM;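 note: combined caspase 3 and 7 activity read by Caspase-Glo luminescence; cells exposed to compound for 16 h before the caspase read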; note: potency is the fitted concentration of half-maximal effect
Summary of the method: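 Seed cells derived from normal human renal glomeruli, incubate 5 h, add compounds across concentrations and incubate 16 h at 37 °C. Caspase 3/7 activation is then quantified by luciferase light, with AC50 derived by Hill modeling.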

[7] = Cellular Toxicity (caspase-3) Renal Proximal Tubule (AID 667); details: renal proximal tubule cells; at 91.7 µM (top of the series) unless noted;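 note: cells exposed to compound for 16 hours at 37 °C before detection; 0% = DMSO basal and 100% = 10 µM staurosporine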
Summary of the method: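 Caspase 3/7 activation measured by luminescent aminoluciferin release in primary rat proximal tubule cells after 16 hr compound exposure at 37 °C. AC50 from Hill-fitted concentration-response, scaled between DMSO and 10 uM staurosporine.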

[8] = MultiTox-Fluor Cytotoxicity Assay - LYMP1-002 - Live Cells (AID 955); details: LYMP1-002 lymphoblastoid live-cell protease fluorescence viability; series mostly up to 46.1 µM; note: potency is the fitted concentration of half-maximal effect
Summary of the method: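 Cells were seeded at 2500 per well and incubated 5 hr. Compounds were then added for 16 hr at 37 C, followed by MultiTox-Fluor reagent for 60 min at room temperature and fluorescence reading of viable-cell protease signal.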

[9] = MultiTox-Fluor Cytotoxicity Assay - LYMP1-003 - Live Cells (AID 962); details: LYMP1-003 lymphoblastoid cells, MultiTox-Fluor live-cell protease fluorescence; series mostly up to 92.2 µM; note: potency is the fitted concentration of half-maximal effect
Summary of the method: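 Acute cytotoxicity is scored as a drop in live-cell protease activity in human lymphoblastoid LYMP1-003 cells after 16 hr compound exposure at 37 C. AC50 values come from Hill-equation modelling of concentration-response data.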

[10] = Cell Viability - LYMP2-003 (AID 965); details: LYMP2-003 lymphoblastoid cell viability; series mostly up to 92.2 µM;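 note: cells exposed to compounds for 24 h before reading; nearly all actives have a fitted effect of over 50% in size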; note: potency is the fitted concentration of half-maximal effect;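 for activity change, negative = cytotoxicity: 0% = DMSO only and full effect = 92 µM tetraoctylammonium bromide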
Summary of the method: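 CellTiter-Glo luminescence quantified ATP loss after 24 h compound treatment of LYMP2-003 lymphoblastoid cells at 37 C. Titration series were fitted with the standard Hill equation to give AC50.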

[11] = Cell Viability - LYMP2-015 (AID 971); details: LYMP2-015 lymphoblastoid cell viability; series mostly up to 92.2 µM; note: nearly all actives have a fitted effect of over 55% in size; note: potency is the fitted concentration of half-maximal effect
Summary of the method: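 Cells are seeded at 2500 per well and incubated 5 hr at 37 C. Compounds are added across a concentration series for 24 hr at 37 C. CellTiter-Glo is added, and luminescence is read after 30 min at room temperature.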

[12] = Cell Viability - LYMP2-008 (AID 980); details: LYMP2-008 lymphoblastoid cell viability, qHTS; series mostly up to 92.2 µM; note: nearly all actives have a fitted effect of over 60% in size; note: potency is the fitted concentration of half-maximal effect; for activity change, negative = cytotoxicity: % is set by controls: 0 for no effect and ±100 for the full control effect
Summary of the method: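 Cells seeded at 2500/well and rested 5 hr at 37 C; compounds added over a concentration range and incubated 24 hr at 37 C; CellTiter-Glo added, 30 min at room temperature; luminescence read and AC50 fitted with Hill model.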

[13] = Cell Viability - LYMP2-016 (AID 984); details: LYMP2-016 lymphoblastoid cell viability, qHTS; series mostly up to 92.2 µM;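 note: cells exposed to compound for 24 hours at 37 °C; nearly all actives have a fitted effect of over 55% in size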; note: potency is the fitted concentration of half-maximal effect; for activity change, negative = cytotoxicity: % is set by controls: 0 for no effect and ±100 for the full control effect
Summary of the method: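 Cytotoxicity was scored by luminescent ATP content (CellTiter-Glo) after 24 h compound exposure at 37 C of a human lymphoblastoid line at 2500 cells/well. Concentration-response data were fitted to the Hill equation for AC50.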

[14] = qHTS assay for environmental chemicals that activate the Aryl hydrocarbon Receptor (AhR) signaling pathway (AID 651777); details: 1A2-DRE human hepatoma cells, luciferase, 24 h; activation: stronger effect = higher value; note: % of control where 0% means no effect; nearly all actives have a fitted effect of over 15% in size
Summary of the method: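 Following a 24 hr incubation with test chemicals at 37 C and 5% CO2, 1A2-DRE human hepatoma cells received One-Glo reagent; after 30 min at room temperature, luciferase output reflected CYP1A2 induction via AhR.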

[15] = qHTS assay for small molecule agonists of the antioxidant response element (ARE) signaling pathway measured by Nrf2-dependant transcriptional activity - cell viability counter screen (AID 720653; active = well fitted curve in the direction sought with a large enough effect in the repeat runs; an effect the other way counts as inactive or inconclusive; note: potency is the fitted concentration of half-maximal effect; for max response: % is set by controls: 0 for no effect and ±100 for the full control effect); details: ARE-bla HepG2 viability, CellTiter-Glo ATP luminescence, 16 h; max response: stronger effect = lower value
Summary of the method: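 ARE-bla HepG2 cells (2,000/well) rested 5 hrs at 37C/5% CO2, then exposed to compounds in DMSO for 16 hrs. Viability was read in the same wells as intracellular ATP by luminescence, 30 min at room temperature after reagent addition.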

[16] = molecular target: Mitogen-activated protein kinase 10 (Mus musculus) (UniProt Q61831); assay: JNK3 AlphaScreen Assay (AID 530; active = well fitted curve in either direction with a large enough effect, not every such curve was filed as active;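 note: kinase came from lysate of stimulated human HepG2 cells; signal reports phosphorylation of biotinylated GST-cJun 1-79 at Ser73 with 10 µM ATP; % is set by controls: 0 for no effect and ±100 for the full control effect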); details: JNK3 lysate, c-Jun phosphorylation; series mostly up to 57.1 µM
Summary of the method: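 Phosphorylation of biotinylated GST-cJun(1-79) at Ser73 is measured by AlphaScreen proximity luminescence. Enzyme is JNK3 in HepG2 lysates activated with interleukin-1beta and tumor necrosis factor alpha; ATP is 10 uM final.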

[17] = molecular target: Glucocorticoid receptor (Homo sapiens) (UniProt P04150); assay: GR-GFP Redistribution (AID 450;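 active = compounds whose dose series gives a full or clear partial fitted curve of increased nuclear translocation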; note: potency is the fitted concentration of half-maximal effect); details: U2OS GR-GFP nuclear translocation, laser cytometry, 2 h
Chain of Glucocorticoid receptor (Homo sapiens) (P04150 whole entry, looked up): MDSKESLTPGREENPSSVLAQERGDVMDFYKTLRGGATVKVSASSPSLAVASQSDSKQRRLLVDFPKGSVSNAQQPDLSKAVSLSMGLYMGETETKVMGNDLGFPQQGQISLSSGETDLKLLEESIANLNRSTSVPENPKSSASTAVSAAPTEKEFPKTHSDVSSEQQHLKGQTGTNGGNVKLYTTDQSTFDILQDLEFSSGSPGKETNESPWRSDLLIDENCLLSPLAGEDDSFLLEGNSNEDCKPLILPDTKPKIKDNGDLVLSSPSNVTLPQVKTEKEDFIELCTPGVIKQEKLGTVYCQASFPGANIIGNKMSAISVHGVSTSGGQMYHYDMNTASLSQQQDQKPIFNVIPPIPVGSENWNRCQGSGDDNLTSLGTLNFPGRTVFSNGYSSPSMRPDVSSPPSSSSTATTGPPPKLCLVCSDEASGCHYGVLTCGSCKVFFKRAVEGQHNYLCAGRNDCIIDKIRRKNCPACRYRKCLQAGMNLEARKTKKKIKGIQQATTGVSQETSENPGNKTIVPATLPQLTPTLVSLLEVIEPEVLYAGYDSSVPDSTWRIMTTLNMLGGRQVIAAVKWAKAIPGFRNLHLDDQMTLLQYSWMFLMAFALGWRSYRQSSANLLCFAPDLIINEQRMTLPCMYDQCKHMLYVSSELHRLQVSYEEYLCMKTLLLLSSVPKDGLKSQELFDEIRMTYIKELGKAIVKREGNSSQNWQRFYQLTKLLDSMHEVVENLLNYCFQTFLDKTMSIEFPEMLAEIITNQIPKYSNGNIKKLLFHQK

[18] = molecular target: Alpha-galactosidase (Coffea arabica) (UniProt Q42656); assay: Counterscreen for Glucocerebrosidase Inhibitors: qHTS Assay for Coffee Bean alpha-Galactosidase at pH 4.5 (AID 957); details: purified coffee bean alpha-galactosidase, fluorogenic substrate; series mostly up to 76.9 µM;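 note: plate controls were enzyme alone for no effect and no enzyme for full effect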
Chain of Alpha-galactosidase (Coffea arabica) (Q42656 whole entry, looked up): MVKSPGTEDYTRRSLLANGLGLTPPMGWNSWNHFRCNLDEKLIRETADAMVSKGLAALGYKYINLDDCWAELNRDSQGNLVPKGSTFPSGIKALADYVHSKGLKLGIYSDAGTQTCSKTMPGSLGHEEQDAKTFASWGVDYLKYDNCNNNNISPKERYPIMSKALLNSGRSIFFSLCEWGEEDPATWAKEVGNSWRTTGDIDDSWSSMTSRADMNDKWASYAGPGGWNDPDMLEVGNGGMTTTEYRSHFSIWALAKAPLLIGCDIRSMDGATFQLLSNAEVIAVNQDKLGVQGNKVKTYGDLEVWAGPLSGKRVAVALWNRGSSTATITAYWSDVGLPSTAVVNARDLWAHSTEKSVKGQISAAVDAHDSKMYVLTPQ
Summary of the method: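 Enzyme is added first (2 nM final), then compounds titrated from 0.7 nM to 77 uM, then 80 uM 4-methylumbelliferyl alpha-D-galactopyranoside; after 20 min at room temperature a pH 10 NaOH/glycine stop precedes fluorescence reading at 365/440 nm.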

[19] = molecular target: Alpha-galactosidase (Coffea arabica) (UniProt Q42656); assay: Counterscreen for Glucocerebrosidase Inhibitors: qHTS Assay for Coffee Bean alpha-Galactosidase at pH 5.9 (AID 998); details: coffee bean alpha-galactosidase enzyme assay; series mostly up to 76.9 µM;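 note: plate controls were uninhibited enzyme for no effect and no-enzyme basal signal for full effect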
Summary of the method: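 In 50 mM citric acid pH 5.9 with 0.005% Tween-20, coffee bean enzyme hydrolyses 80 uM 4-MU alpha-D-galactopyranoside over 20 min at RT. Activity is normalized to controls; AC50 comes from Hill-modelled concentration-response data.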

Clc1ccc(C(c2ccc(Cl)cc2)C(Cl)Cl)cc1
active: Potency [1] 55 µM | Potency [2] 45.4 µM | activity change, negative = cytotoxicity [3] -102% | Potency [6] 31.6 µM | caspase-3 activation [7] 152%
inactive: outcome [4] | outcome [5] | Potency [8] | Potency [9] | Potency [10] | Potency [11] | Potency [12] | Potency [13] | activation [14] 0.923% and 0.102% | max response [15] -1.77% and -12.4%

COP(=O)(OC)O/C(=C\Cl)c1cc(Cl)c(Cl)cc1Cl
inactive: Potency [1] > 92 µM | Potency [2] > 92 µM | outcome [16] | outcome [4] | outcome [5] | Potency [6] | caspase-3 activation [7] 2.58% [at 91.7 µM, primary cells freshly taken from rat, solvent-only wells 0%, staurosporine 100%] | Potency [8] | Potency [9] | Potency [10] | Potency [11] | Potency [12] | Potency [13] | activation [14] 0.406% | max response [15] -14.8%

O=C(O)C1C(C(=O)O)C2(Cl)C(Cl)=C(Cl)C1(Cl)C2(Cl)Cl (stereo not drawn)
inactive: Potency [1] > 92 µM | Potency [2] > 92 µM | outcome [16] | activity change, negative = cytotoxicity [3] 14.3% | outcome [4] | outcome [5] | Potency [6] | caspase-3 activation [7] -21% [at 91.7 µM, primary cells freshly taken from rat, solvent-only wells 0%, staurosporine 100%] | Potency [8] | Potency [9] | Potency [10] | Potency [11] | Potency [12] | Potency [13] | activation [14] 0.623% | max response [15] 5.57%

Cn1c(O)c(C(=O)c2ccccc2Cl)c(=O)n(C)c1=O
inactive: Potency [17] > 20.6 µM

CC(C)[C@@]1(NC(=O)[C@@H]2C=C3c4cccc5[nH]cc(c45)C[C@H]3N(C)C2)O[C@@]2(O)[C@@H]3CCCN3C(=O)[C@H](Cc3ccccc3)N2C1=O
inactive: Potency [17] > 20.6 µM

O=C(CCl)c1ccccc1
inactive: outcome [4] | outcome [5] | Potency [6] | caspase-3 activation [7] -4.24% | activation [14] -0.199% and 2.38% | max response [15] -32.5% and -9.07%
active: Potency [1] 39.2 µM | activity change, negative = cytotoxicity [3] -113% | Potency [8] 31.6 µM | Potency [9] 39.8 µM | Potency [10] 10 µM | Potency [11] 7.94 µM | Potency [12] 12.6 µM | Potency [13] 10 µM

OC(Cc1ccccc1)(c1ccccc1)C1CN2CCC1CC2 (stereo not drawn)
inactive: Potency [17] > 20.6 µM

ClC1=C(Cl)C2(Cl)C3C(Cl)C(Cl)CC3C1(Cl)C2(Cl)Cl (stereo not drawn)
active: activity change, negative = cytotoxicity [3] -82.9%
inactive: outcome [16] | outcome [4] | outcome [5] | Potency [6] | caspase-3 activation [7] 19% | Potency [8] | Potency [9] | Potency [11] | Potency [12] | Potency [13] | max response [15] -13.1%

C[C@@H]1CC[C@@]2(OC1)O[C@H]1[C@@H](O)[C@H]3[C@@H]4CC[C@H]5C[C@@H](O[C@@H]6O[C@H](CO)[C@H](O[C@@H]7O[C@H](CO)[C@@H](O)[C@H](O[C@@H]8OC[C@@H](O)[C@H](O)[C@H]8O)[C@H]7O[C@@H]7O[C@H](CO)[C@@H](O)[C@H](O[C@@H]8O[C@H](CO)[C@@H](O)[C@H](O)[C@H]8O)[C@H]7O)[C@H](O)[C@H]6O)[C@H](O)C[C@]5(C)[C@H]4CC[C@]3(C)[C@H]1[C@@H]2C
active: Potency [1] 19.9 µM | Potency [2] 24.4 µM | Potency [3] 31.6 µM | Potency [8] 3.98 µM | Potency [9] 10 µM | Potency [10] 20 µM | Potency [11] 15.8 µM | Potency [12] 20 µM | Potency [13] 25.1 µM | Potency [15] 17.8 µM
inactive: outcome [16] | outcome [4] | outcome [5] | Potency [6] | caspase-3 activation [7] -2.38% | activation [14] -9.71%

COC[C@H]1OC(=O)c2coc3c2[C@@]1(C)C1=C(C3=O)[C@H]2CCC(=O)[C@@]2(C)C[C@H]1OC(C)=O
inactive: outcome [16] | outcome [18] | outcome [19]
active: Potency [17] 0.838 µM

CC(C)CC(C)Nc1ccc(Nc2ccccc2)cc1 (stereo not drawn)
inactive: Potency [1] > 92 µM | outcome [4] | outcome [5] | Potency [6] | activation [14] 10.8% | max response [15] -3.35%
active: activity change, negative = cytotoxicity [3] -118% | Potency [9] 50.1 µM | Potency [10] 39.8 µM | Potency [11] 39.8 µM | Potency [12] 39.8 µM | Potency [13] 50.1 µM

Cc1c(N=Cc2c(O)n(CCc3ccc(F)cc3)c(=O)[nH]c2=O)c(=O)n(-c2ccccc2)n1C
inactive: Potency [17] > 20.6 µM
